Data taken from the supplement of paper PMC3334620.
Over roughly 33,000 sequences, “E-score (-0.5 to 0.5)” has its median near -0.016; the highest 2% begin near 0.32. What follows is part of a selection rich in the highest values, with near analogues and random picks from the rest.

molecular target: T1, Stp1 (UniProt B3LFK1); assay: PBM E-score (8-mer binding enrichment) (E-score (-0.5 to 0.5)); higher = stronger / more preferred TF binding; settings: protein concentration: 200 nM; construct: GST-full length
T1 sequence: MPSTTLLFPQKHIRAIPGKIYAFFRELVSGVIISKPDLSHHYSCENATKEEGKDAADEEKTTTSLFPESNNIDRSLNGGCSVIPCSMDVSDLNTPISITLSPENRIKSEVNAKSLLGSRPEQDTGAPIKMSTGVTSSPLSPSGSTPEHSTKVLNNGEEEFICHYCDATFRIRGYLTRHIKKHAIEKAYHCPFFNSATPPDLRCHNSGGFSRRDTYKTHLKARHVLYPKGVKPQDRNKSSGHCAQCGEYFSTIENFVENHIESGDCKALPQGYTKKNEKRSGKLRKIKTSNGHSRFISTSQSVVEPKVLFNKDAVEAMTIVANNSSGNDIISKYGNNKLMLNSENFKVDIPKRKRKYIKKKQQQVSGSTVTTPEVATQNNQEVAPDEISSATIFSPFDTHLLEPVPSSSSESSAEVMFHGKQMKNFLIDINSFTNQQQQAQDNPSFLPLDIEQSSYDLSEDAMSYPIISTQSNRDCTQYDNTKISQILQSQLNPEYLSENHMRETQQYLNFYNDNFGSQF
Protocol: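 Universal 'all 10-mer' protein binding microarrays (Agilent AMADID 015681) probed with GST-tagged S. cerevisiae TFs (full-length or DBD) made by in vitro transcription/translation (PURExpress), about 100-200 nM. Bound TF was detected with fluorescent anti-GST. Each ungapped 8-mer (which stands for itself and its reverse complement) is scored by the PBM enrichment score (E-score), a modified Wilcoxon-Mann-Whitney statistic from -0.5 to +0.5, computed with the Universal PBM Analysis Suite. Scale: above 0.35 generally sequence-specific binding.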

| Sequence | PBM E-score |
| --- | --- |
| CCCCGCAG | -0.0786 |
| ATTTGCCA | -0.0687 |
| CCTACGCC | -0.0289 |
| AAGAGGCA | 0.363 |
| CGGCGCAA | 0.422 |
| AATTGCCC | 0.0223 |
| CGGCGTGC | 0.316 |
| TCGAGGCA | 0.195 |
| ACCGTAAC | 0.0376 |
| AGGACGGG | -0.271 |
| AAGCCGGA | 0.0672 |
| ACAGTGCG | -0.022 |
| AAGGGCGT | 0.0591 |
| CGAGCCCA | -0.215 |
| CAGCGAAA | -0.0495 |
| GCCGCGAA | 0.159 |
| GCACGTGA | 0.135 |
| CGCCGTCC | 0.443 |
| GACGCCCC | -0.00392 |
| CTGCACTC | 0.109 |
| CGTCTTAC | -0.0611 |
| GGGCGGTA | -0.128 |
| AAAGCGCT | 0.16 |
| CGCTAAAG | 0.0823 |
| CCGTTTAA | 0.349 |

| Sequence | PBM E-score |
| --- | --- |
| AAGGCAGT | 0.103 |
| CTCGAAAG | -0.053 |
| CCGCACCA | 0.237 |
| AGCCAAAC | 0.00731 |
| GCGATCAA | -0.0307 |
| AGACGGCC | 0.121 |
| CCGGCGCG | 0.298 |
| AGCGCCCG | -0.00709 |
| CCCTGTCG | 0.0867 |
| AAGCTGTC | -0.113 |
| CAGCTACG | -0.14 |
| GCCGTAGC | 0.444 |
| CAGCGATG | -0.0761 |
| CTGGATAA | 0.0621 |
| GCTGCCCC | -0.0352 |
| CTGCCGTA | 0.343 |
| CGGCTTCC | 0.211 |
| GGCGCTGA | 0.327 |
| GGTTTGAA | 0.0901 |
| ATGCTTGC | -0.24 |
| GGGCACAC | -0.098 |
| AAGTCTCG | -0.199 |
| GGTGGCTA | 0.0168 |
| CGCCACAC | 0.324 |
| CCGCCTAC | -0.0313 |

| Sequence | PBM E-score |
| --- | --- |
| GTGAGCAC | -0.066 |
| AGCCGTTA | 0.159 |
| AAACGGTG | 0.1 |
| CAGGCGCA | -0.031 |
| CCGGCGAG | 0.0395 |
| GCCGTCCC | 0.378 |
| ACGCCGTC | 0.41 |
| TCCGAAAA | -0.159 |
| AAATGCAA | 0.0071 |
| CATATGGG | -0.035 |
| CACAGCCG | 0.327 |
| AACAGAGC | 0.00906 |
| CTATATAG | -0.0268 |
| AGGGCGTG | -0.0356 |
| AACCATTA | 0.123 |
| ACCGCACA | -0.0115 |
| GGCCGTTA | 0.1 |
| CTCGCGGA | -0.0275 |
| CGGGAGAA | -0.111 |
| CTGTGCGA | -0.0295 |
| AAGCGTAC | -0.161 |
| AATATAAG | 0.32 |
| CAGAGCCC | -0.0943 |
| ACGGTGCA | -0.00717 |
| CGCATCGA | 0.0903 |

| Sequence | PBM E-score |
| --- | --- |
| ATGAGGCA | 0.332 |
| CAGCGCCC | 0.188 |
| ACCCGTAG | -0.36 |
| AAGGCGGC | 0.319 |
| ATAGGCGA | -0.0945 |
| GCCGTGAA | 0.361 |
| CGCCATGC | 0.226 |
| AAGCGCGG | 0.171 |
| ACAGCTCT | -0.306 |
| ACGAGCCG | 0.336 |
| ACACGGCT | 0.458 |
| AAAGCACG | 0.0591 |
| CCATTGCC | 0.0367 |
| ATGACTTC | 0.00281 |
| CGGCCGTC | 0.16 |
| GCCGCCGC | 0.424 |
| GGGCGGAA | -0.0696 |
| AAAAGGCC | 0.174 |
| TATCGAGA | -0.0215 |
| CATGCGGC | 0.459 |
| CATCGCCA | 0.0899 |
| ACGGCGAC | 0.467 |
| AGGCCGTC | -0.0198 |
| GCTGGTCC | -0.253 |
| CAGGCACG | 0.174 |

| Sequence | PBM E-score |
| --- | --- |
| GCGGCAGC | 0.334 |
| AAGGCGTC | 0.296 |
| AACGGCTA | 0.372 |
| ACTTAGGC | -0.0486 |
| GCTCGAAC | -0.0559 |
| ATGGCACG | 0.354 |
| AAGGCGCT | 0.396 |
| GAAGCGCC | 0.337 |
| TCGGCACA | 0.135 |
| CGCTGAAG | -0.108 |
| CGGCACAC | 0.381 |
| CCTGCGGC | 0.331 |
| ATGAGGAA | -0.0278 |
| AGCACGGG | 0.14 |
| AGGTGCGG | 0.189 |
| TACTGTGA | -0.14 |
| TCCTTGCA | -0.0871 |
| CAAGCTAC | -0.171 |
| CTATGCAA | -0.0966 |
| GTCGCAAA | 0.155 |
| CTCGGCGA | 0.123 |
| CCTCACCA | -0.0872 |
| AAGCCGCT | 0.265 |
| CCCGCTGA | -0.297 |
| CCGGCAAA | 0.116 |

| Sequence | PBM E-score |
| --- | --- |
| GCCGGCGA | -0.00476 |
| CCGCCCTA | -0.041 |
| CAGCTAAG | -0.153 |
| AGGCACAT | 0.276 |
| AGGTGCCG | 0.385 |
| GTGCCGGA | 0.175 |
| AGACCATC | -0.131 |
| ATAAGGCA | 0.299 |
| CCCGCAGA | 0.06 |
| GGGCAGCA | -0.122 |
| CAGTACGC | -0.111 |
| CAGCTAAC | -0.171 |
| AGGCACTA | 0.301 |
| AACCGCGC | 0.167 |
| CGGCGTAA | 0.39 |
| ATGCCGCA | 0.468 |
| CTATCGCC | 0.0882 |
| AGGGCTCA | -0.101 |
| ATCGCGCC | 0.394 |
| CCGCGGCC | 0.325 |
| AAGGGATA | -0.00219 |
| ACATGCCT | 0.066 |
| GGCGGCGA | 0.276 |
| CTTATAGC | -0.0511 |
| AACGGCGT | 0.448 |

| Sequence | PBM E-score |
| --- | --- |
| AAGACGGG | 0.0493 |
| ACGCGGAG | 0.111 |
| CCCGTCCA | -0.00501 |
| ACCCGAGA | -0.282 |
| AGCCCGCC | -0.0384 |
| AAGTAAGG | -0.0479 |
| AAGCCGTC | 0.296 |
| GAAGTGAC | -0.0146 |
| ACAGGGCG | 0.351 |
| CACGGTCC | -0.109 |
| ACGGAGCT | 0.087 |
| ACGGGGCG | 0.366 |
| AGGCTATG | -0.196 |
| CCGGCATC | -0.0881 |
| CCTGGGCC | -0.181 |
| GGGCGCCC | 0.255 |
| ACCAGATG | -0.146 |
| AGTCGCCC | -0.174 |
| ACACGCCC | -0.181 |
| GCTGCGAC | -0.089 |
| TGCGCTAA | -0.0463 |
| CGCACGCA | -0.00526 |
